# Reference: PubChem BioAssay
# The source made the active and inactive calls. Unless noted, how the calls were made is not given here.
# Columns and labels:
# [1] = compound effects on lung adenocarcinoma cell viability – A549, calcein-AM fluorescence, 48 h, basal, profiling panel (AID 1162); details: higher = more signal; further: test concentration not given here
# [2] = compound effects on differentiated 3T3-L1 adipocyte viability – cell-based, 3T3-L1 adipocytes, calcein-AM fluorescence, 48 h, basal, profiling panel (AID 1163); details: 3T3-L1 adipocytes viability, higher = more signal; further: test concentration not given here
# [3] = compound effects on hepatocellular carcinoma cell viability – HepG2, calcein-AM fluorescence, 48 h, basal, profiling panel (AID 1164); details: higher = more signal; further: test concentration not given here
# [4] = compound effects on multiple myeloma cell viability – MM1S, calcein-AM fluorescence, 48 h, basal, profiling panel (AID 1165); details: higher = more signal;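 further: viability of MM1S multiple myeloma cells under basal unstimulated conditions; test concentration not given here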
# [5] = calcein-AM signal in unstimulated myeloma cells – cell-based, calcein-AM fluorescence, 48 h, PK04 Diversity Set, profiling panel (AID 1166); details: RPMI8226 myeloma viability, higher = more signal;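 further: cells grown under basal conditions without added stimulus; test concentration not given here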
# [6] = JC-1 mitochondrial signal, unstimulated HepG2 cells – cell-based, JC-1 fluorescence, 24 h, 100 nL compound, profiling panel (AID 1167); details: HepG2 mitochondrial potential, higher = more signal; further: test concentration not given here
# [7] = JC-1 mitochondrial signal, unstimulated adipocytes – cell-based, JC-1 fluorescence, 3T3-L1 adipocytes, 24 h, 100 nL compound, profiling panel (AID 1168); details: JC-1 mitochondrial fluorescence, higher = more signal, called active from +8 up or from −8 down; further: test concentration not given here
# [8] = JC-1 mitochondrial signal, unstimulated myeloma cells – cell-based, JC-1 fluorescence, RPMI8226, 24 h, 100 nL compound, profiling panel (AID 1169); details: JC-1 mitochondrial potential fluorescence, higher = more signal; further: test concentration not given here
# [9] = JC-1 mitochondrial signal, unstimulated MM1S myeloma – cell-based, JC-1 fluorescence, 24 h, 100 nL compound, profiling panel (AID 1170); details: MM1S mitochondrial potential, higher = more signal; further: test concentration not given here
# [10] = resazurin metabolic signal in A549 cells – cell-based, resazurin fluorescence, 24 h, PK04 Diversity Set, profiling panel (AID 1171); details: A549 viability, higher = more signal, called active from +8 up or from −8 down; further: test concentration not given here
# [11] = resazurin metabolic signal in HepG2 cells – cell-based, resazurin fluorescence, 24 h, PK04 Diversity Set, profiling panel (AID 1172); details: HepG2 viability, higher = more signal; further: test concentration not given here
# [12] = budding yeast growth changes without added modifier – OD600, strain BY4716, 24 h, basal condition, primary screen (AID 1173); details: S. cerevisiae BY4716 growth, OD600, 24 h; higher = more signal, called active from +8 up or from −8 down
# [13] = viability profiling in MM1S myeloma cells – cell-based, resazurin fluorescence, basal, 24 h, PK04 Diversity Set, profiling panel (AID 1174); details: higher = more signal, called active from +8 up or from −8 down; further: test concentration not given here
# [14] = target: Dihydroorotate dehydrogenase (quinone), mitochondrial (Plasmodium falciparum (isolate 3D7)) (UniProt Q08210); assay: inhibition of P. falciparum DHODH – biochemical, C-terminal His tag, absorbance 600 nm, primary screen (AID 1175); details: PfDHODH enzyme, DCIP absorbance 600 nm; higher = more signal, called active from +8 up or from −8 down;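 further: recombinant parasite enzyme with a five histidine tag at its C terminus; test concentration not given here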
# [15] = inhibition of PAO1 biofilm formation – strain PAO1, LB-PBS medium, absorbance 600 nm, primary screen (AID 1176); further: test concentration not given here; details: P. aeruginosa PAO1 growth/biofilm, A600, 12 h; higher = more signal
# [16] = growth modulation of vineyard yeast isolate – strain RM11-1a, OD600, basal, 24 h, primary screen (AID 1177);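 further: cultures grown under basal conditions with no added stressor; test concentration not given here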; details: S. cerevisiae RM11-1a growth, OD600, 24 h; higher = more signal, called active from +8 up or from −8 down
# [17] = growth of efflux-deficient E. coli DRC39 – strain DRC39, OD650, 24 h, E. coli filamentation inducers, primary screen (AID 1178);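 further: growth measured as culture turbidity by optical density at 650 nm; test concentration not given here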; details: E. coli DRC39 acrAB, higher = more signal, called active from +8 up or from −8 down
# [18] = growth of efflux-deficient E. coli DRC39 – strain DRC39, OD650, 48 h, E. coli filamentation inducers, primary screen (AID 1179);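 further: screen aims at cell division blockers that make cells filament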; details: E. coli DRC39 delta-acrAB growth, higher = more signal, called active from +8 up or from −8 down
# [19] = viability profiling in RPMI8226 myeloma cells – cell-based, resazurin fluorescence, basal, 24 h, PK04 Diversity Set, profiling panel (AID 1180); details: higher = more signal;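 further: RPMI8826 multiple myeloma cell line at 5000 cells per well; test concentration not given here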
# [20] = target: E3 ubiquitin-protein ligase XIAP (Homo sapiens) (UniProt P98170); assay: small molecules binding XIAP protein – biophysical, small-molecule microarray, fluorescence 635 nm, primary screen (AID 1181); details: higher = more signal;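 further: score merges 667 nm emission and signal to noise over triplicate slides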
# E3 ubiquitin-protein ligase XIAP (Homo sapiens), sequence (P98170 whole entry, looked up): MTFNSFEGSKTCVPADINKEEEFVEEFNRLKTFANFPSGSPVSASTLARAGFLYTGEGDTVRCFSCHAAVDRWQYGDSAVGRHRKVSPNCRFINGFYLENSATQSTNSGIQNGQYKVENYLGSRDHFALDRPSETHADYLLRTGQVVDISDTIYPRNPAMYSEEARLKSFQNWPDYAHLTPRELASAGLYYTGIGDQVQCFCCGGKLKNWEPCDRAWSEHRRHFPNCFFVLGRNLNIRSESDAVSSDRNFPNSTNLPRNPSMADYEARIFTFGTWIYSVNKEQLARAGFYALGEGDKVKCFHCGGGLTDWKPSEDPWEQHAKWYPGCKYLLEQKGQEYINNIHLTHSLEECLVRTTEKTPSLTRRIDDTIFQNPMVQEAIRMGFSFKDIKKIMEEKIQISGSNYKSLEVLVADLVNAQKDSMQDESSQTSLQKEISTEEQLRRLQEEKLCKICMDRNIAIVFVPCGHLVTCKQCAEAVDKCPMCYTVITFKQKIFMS
# Dihydroorotate dehydrogenase (quinone), mitochondrial (Plasmodium falciparum (isolate 3D7)), sequence (Q08210 whole entry, looked up): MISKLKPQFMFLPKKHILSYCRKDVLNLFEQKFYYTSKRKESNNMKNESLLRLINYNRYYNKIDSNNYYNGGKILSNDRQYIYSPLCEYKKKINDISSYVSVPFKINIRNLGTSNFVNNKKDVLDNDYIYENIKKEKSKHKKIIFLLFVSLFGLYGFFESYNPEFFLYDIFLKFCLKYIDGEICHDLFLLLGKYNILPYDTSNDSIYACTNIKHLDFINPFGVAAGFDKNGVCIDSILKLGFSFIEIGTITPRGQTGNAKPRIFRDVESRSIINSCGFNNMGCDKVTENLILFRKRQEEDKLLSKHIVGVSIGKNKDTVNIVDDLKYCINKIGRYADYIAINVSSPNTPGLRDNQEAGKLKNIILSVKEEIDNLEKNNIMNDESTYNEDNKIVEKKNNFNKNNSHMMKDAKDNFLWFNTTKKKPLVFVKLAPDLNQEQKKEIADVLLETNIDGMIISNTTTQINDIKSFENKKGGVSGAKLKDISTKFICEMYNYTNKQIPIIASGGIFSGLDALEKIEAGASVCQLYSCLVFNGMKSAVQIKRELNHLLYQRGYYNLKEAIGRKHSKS
compound,measurement,setting,value
Cc1cc(C)c(C(O)C2C=CC3C(=O)N(c4ccccc4)C(=O)C3N2Nc2ccc([N+](=O)[O-])cc2)c(C)c1 (stereo not given),z-score,[1],-0.308
same,z-score,[2],1.09
same,z-score,[3],-0.0308
same,z-score,[4],-0.86
same,z-score,[5],-0.662
same,z-score,[6],-1.95
same,z-score,[7],-3.61 (inactive)
same,z-score,[8],-0.367
same,z-score,[9],-1.04
same,z-score,[10],0.634 (inactive)
same,z-score,[11],-0.221
same,z-score,[12],0.414 (inactive)
same,z-score,[13],-0.237 (inactive)
same,composite z-score,[14],-0.212 (inactive)
same,z-score,[15],1.64 (inactive)
same,z-score,[16],0.258 (inactive)
same,z-score,[17],-0.777 (inactive)
same,z-score,[18],-0.624 (inactive)
same,z-score,[19],0.0375
same,composite z-score,[20],0.0827
C=CCOC(=O)[C@@H]1[C@H]2C(=O)O[C@H](c3ccccc3)[C@H](c3ccccc3)N2[C@H](c2ccc(OCCOC(=O)[C@@H]3C[C@@H]4C(=O)N[C@@H](CCCCNC(C)=O)C(=O)N4[C@@H]3c3ccc(O)cc3)cc2)[C@@]12C(=O)Nc1ccc(I)cc12,z-score,[1],0.32
same,z-score,[2],-0.571
same,z-score,[3],-0.179
same,z-score,[4],-0.154
same,z-score,[5],0.165
same,z-score,[6],-0.396
same,z-score,[7],1.21 (inactive)
same,z-score,[8],-0.482
same,z-score,[9],-1.14
same,z-score,[10],0.873 (inactive)
same,z-score,[11],0.971
same,z-score,[12],1.8 (inactive)
same,z-score,[13],0.668 (inactive)
same,composite z-score,[14],-1.19 (inactive)
same,z-score,[15],0.42 (inactive)
same,z-score,[16],1.67 (inactive)
same,z-score,[17],0.514 (inactive)
same,z-score,[18],0.099 (inactive)
same,z-score,[19],0.616
same,composite z-score,[20],0.158
COC(=O)[C@@]1(Cc2ccccc2)[C@H]2c3cc(C(=O)N(C)C)n(Cc4ccccn4)c3C[C@H]2CN1C(=O)c1ccccc1,z-score,[1],-1.43
same,z-score,[2],-0.125
same,z-score,[3],-0.468
same,z-score,[4],-1
same,z-score,[5],-1.71
same,z-score,[6],0.428
same,z-score,[7],-0.698 (inactive)
same,z-score,[8],0.00235
same,z-score,[9],-0.135
same,z-score,[10],-0.712 (inactive)
same,z-score,[11],-0.802
same,z-score,[12],1.6 (inactive)
same,z-score,[13],-1.33 (inactive)
same,composite z-score,[14],0.611 (inactive)
same,z-score,[15],0.964 (inactive)
same,z-score,[16],0.781 (inactive)
same,z-score,[17],-1.19 (inactive)
same,z-score,[18],-0.507 (inactive)
same,z-score,[19],-1.26
same,composite z-score,[20],0.124
N#Cc1ccc(NN2C(C(O)c3ccco3)C=CC3C(=O)N(c4ccccc4)C(=O)C32)cc1 (stereo not given),z-score,[1],-0.121
same,z-score,[2],-0.908
same,z-score,[3],1.26
same,z-score,[4],-0.372
same,z-score,[5],-0.197
same,z-score,[6],-0.764
same,z-score,[7],-0.829 (inactive)
same,z-score,[8],0.45
same,z-score,[9],0.121
same,z-score,[10],-0.2 (inactive)
same,z-score,[11],-0.674
same,z-score,[12],-0.36 (inactive)
same,z-score,[13],-0.512 (inactive)
same,composite z-score,[14],0.0512 (inactive)
same,z-score,[15],1.07 (inactive)
same,z-score,[16],0.293 (inactive)
same,z-score,[17],-2.14 (inactive)
same,z-score,[18],-2.13 (inactive)
same,z-score,[19],-0.607
same,composite z-score,[20],0.0794
CCOC(=O)C1=CC[C@@H](c2ccccc2)N(S(=O)(=O)c2ccc(C)cc2)[C@H]1C=C(C)C,z-score,[1],-1.36
same,z-score,[2],-1.2
same,z-score,[3],-1.01
same,z-score,[4],-1.33
same,z-score,[5],-0.89
same,z-score,[6],4.57
same,z-score,[7],-0.638 (inactive)
same,z-score,[8],-1.01
same,z-score,[9],-1.79
same,z-score,[10],1.26 (inactive)
same,z-score,[11],0.576
same,z-score,[12],2.78 (inactive)
same,z-score,[13],-0.85 (inactive)
same,composite z-score,[14],0.274 (inactive)
same,z-score,[15],0.229 (inactive)
same,z-score,[16],1.65 (inactive)
same,z-score,[17],-0.147 (inactive)
same,z-score,[18],0.449 (inactive)
same,z-score,[19],-2.1
same,composite z-score,[20],0.394
O=C1NC(=O)C2C1C=CC(C(O)CCc1ccccc1)N2Nc1ccccn1 (stereo not given),z-score,[1],-1.58
same,z-score,[2],0.0058
same,z-score,[3],1.23
same,z-score,[4],0.87
same,z-score,[5],1.02
same,z-score,[6],-0.149
same,z-score,[7],-0.382 (inactive)
same,z-score,[8],0.282
same,z-score,[9],0.228
same,z-score,[10],-1.72 (inactive)
same,z-score,[11],-0.875
same,z-score,[12],0.725 (inactive)
same,z-score,[13],-0.871 (inactive)
same,composite z-score,[14],-0.505 (inactive)
same,z-score,[15],1.65 (inactive)
same,z-score,[16],-1.07 (inactive)
same,z-score,[17],0.696 (inactive)
same,z-score,[18],1.07 (inactive)
same,z-score,[19],-0.717
same,composite z-score,[20],0.107
NCCCCCCNC(=O)[C@H]1C[C@H]2C(=O)N3CCC[C@H]3C(=O)N2[C@H]1c1ccc(O)cc1,z-score,[1],-0.194
same,z-score,[2],1.14
same,z-score,[3],-1.01
same,z-score,[4],-0.346
same,z-score,[5],-0.707
same,z-score,[6],-0.806
same,z-score,[7],-1.34 (inactive)
same,z-score,[8],0.26
same,z-score,[9],0.698
same,z-score,[10],-0.608 (inactive)
same,z-score,[11],-0.541
same,z-score,[12],-0.438 (inactive)
same,z-score,[13],-0.431 (inactive)
same,composite z-score,[14],-0.245 (inactive)
same,z-score,[15],-0.0059 (inactive)
same,z-score,[16],-1.09 (inactive)
same,z-score,[17],0.0967 (inactive)
same,z-score,[18],-0.676 (inactive)
same,z-score,[19],-0.508
same,composite z-score,[20],-0.223
CC(C)c1ccc(NN2C(C(O)c3ccccn3)C=CC3C(=O)N(c4ccccc4)C(=O)C32)cc1 (stereo not given),z-score,[1],-0.381
same,z-score,[2],-0.696
same,z-score,[3],-0.293
same,z-score,[4],0.741
same,z-score,[5],-0.712
same,z-score,[6],-0.357
same,z-score,[7],-1.17 (inactive)
same,z-score,[8],-0.597
same,z-score,[9],-0.729
same,z-score,[10],-0.943 (inactive)
same,z-score,[11],-0.981
same,z-score,[12],-0.147 (inactive)
same,z-score,[13],-1.17 (inactive)
same,composite z-score,[14],1.87 (inactive)
same,z-score,[15],0.0895 (inactive)
same,z-score,[16],1.92 (inactive)
same,z-score,[17],0.235 (inactive)
same,z-score,[18],0.0644 (inactive)
same,z-score,[19],-0.698
same,composite z-score,[20],-0.0559
